HT1080NT lethal: kills 2HG-producing HT-1080-NT fibrosarcoma cells; actives 1.6% (n = 360,000); HT-1080-NT fibrosarcoma viability, CellTiter-Glo ATP luminescence, 48 h; Potency, µM (doses to about 46.1 µM), most hits filed as cytotoxic;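 also: NT is the 2HG producing partner of a matched IDH1 knockdown line; nearly all actives have a fitted effect of over 55% in size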
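A 48-hour cytotoxicity screen used HT-1080-NT cells plated 2 hours before compound delivery. ATP-based CellTiter-Glo luminescence measured viability, normalized to DMSO and no-cell controls.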
HT1080 IDH1KD tx: toxicity to HT-1080 IDH1 knockdown cells (counter line); HT-1080 IDH1 knockdown viability, ATP luminescence, 48 h; Potency, µM (doses to about 46.1 µM), most hits filed as cytotoxic; AID 686971; actives 2% (n = 360,000)
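Using the IDH1-knockdown HT-1080 line run in the same batch and compound series as the NT line, viability after 48 h at 37 °C was determined by CellTiter-Glo luminescence and expressed as % activity.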
IL1B secr inh: blocks inflammasome-driven IL-1 beta release | THP-1 LPS/ATP IL-1B secretion, AlphaLISA, 16 h; active compounds read low | activity change, % at 57.5 µM | actives 4.7% (n = 360,000); in the data active = activity change below about -50%; inconclusive = mostly about -30% to -49%
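Secreted IL-1B measured by AlphaLISA bead assay after 16 h compound exposure of THP-1 cells; compounds (final up to 57.5 uM) added 1 h before LPS (250 ng/mL) and ATP (1.25 mM) stimulation; lower signal means less secretion.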
DT40 TDP1 CPT: growth inhibition of DT40 Tdp1-/-;hTDP1 cells with camptothecin (screen for TDP1 inhibitors). chicken DT40 Tdp1-/-;hTDP1 cells + 20 nM CPT, ATP luminescence, 48 h. Potency, µM (series often up to 46.2 µM), hits mostly inhibitors. actives 12% (n = 420,000); also: nearly all actives have a fitted effect of over 55% in size
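Cell growth measured by CellTiter-Glo luminescence after a minimum 48 h, 37 C compound exposure with 20 nM CPT in Tdp1-knockout DT40 cells stably expressing hTDP1, seeded 400/well; qHTS titration format.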
ELG1 repair inh: inhibitors of ELG1-dependent DNA repair in HEK293T cells. HEK293T ELG1-luciferase reporter, luminescence, 16 h; DNA damage induced by 5-fluorouridine. actives 2.3% (n = 330,000). Potency, µM (titrated, usually from 46.1 µM), usual class: inhibitors; also: nearly all actives have a fitted effect of over 55% in size
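HEK293T cells expressing luciferase-tagged ELG1 (2,000/well) received 5-Fluorouridine plus compound or DMSO for 16 hr at 37 °C. Luciferase was read by ONE-Glo luminescence after 30 min at room temperature.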
DT40 TDP1 no CPT: qHTS for Inhibitors of human tyrosyl-DNA phosphodiesterase 1 (TDP1): qHTS in cells in absence of CPT; DT40 Tdp1-/- hTDP1 cells, no CPT, ATP luminescence, 48 h; Potency, µM (top dose mostly 46.2 µM), most hits filed as inhibitors; actives 15% (n = 420,000); also: nearly all actives have a fitted effect of over 55% in size
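No-CPT arm: Tdp1-/-;hTDP1 DT40 cells (400/well) plus compounds, incubated ≥48 hr at 37 °C. Readout CellTiter-Glo luminescence.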
Of the large screens only hits and unclear results are named; the others gave an inactive call. Sampled rows, rich in hits. Any-hit rate of the full collection: about 19%. Unless noted, calls follow the shape of the dose curve; as a rule, active = well fitted curve in the direction sought with a large enough effect; inconclusive = small, poorly fitted or top-dose-only effect, or another doubt; inactive = no such curve, though single readings can be large; an effect the other way counts as inactive or inconclusive.

COc1ccc(CSc2nnc(C)n2N)cc1	none
CCN(C[C@H]1N[C@@](CC)(C(=O)OC)[C@H]2C(=O)N(C)C(=O)[C@@H]12)C(=O)Nc1ccccc1	none
O=C(c1ccc(-c2nc3ccccc3s2)o1)N1CCN(c2ccccc2O)CC1	DT40 TDP1 CPT 23µM, DT40 TDP1 no CPT 21µM
COc1ccccc1C(=O)NC(=O)Nc1c(C)cc(C)cc1C	DT40 TDP1 CPT inconclusive
Cc1ccc(C)c(NC(=S)/C(=C(\[O-])c2ccc(Cl)s2)[n+]2ccccc2)c1	none
COc1ccc(CCN2CC(C(=O)N(C)Cc3cccnc3)CC2=O)cc1OC (stereo unspecified)	ELG1 repair inh inconclusive
Cc1cccc(NC(=O)c2oc3c(c2C)C(=O)CC(C)(C)C3)n1	DT40 TDP1 CPT 11.6µM, DT40 TDP1 no CPT 5.17µM
C=CCNc1nc(C(=O)OC(C)C(=O)c2ccc(C)cc2)cs1 (stereo unspecified)	ELG1 repair inh inconclusive, DT40 TDP1 no CPT inconclusive
Cc1oc(S(=O)(=O)N2CCCCC2)cc1NC(=O)Nc1ccc(Cl)cc1	DT40 TDP1 CPT 16µM, ELG1 repair inh inconclusive, DT40 TDP1 no CPT 16µM
Cn1c(=O)n(C)c2cc(NS(=O)(=O)c3ccc4c(c3)CCCC4)ccc21	HT1080NT lethal inconclusive, HT1080 IDH1KD tx inconclusive, DT40 TDP1 CPT 18µM, DT40 TDP1 no CPT inconclusive
Cc1cccc(N2CCN(C(=O)c3ccc4ncsc4c3)CC2)c1C	HT1080NT lethal 2.6µM, HT1080 IDH1KD tx 5.8µM, DT40 TDP1 CPT 2.1µM, DT40 TDP1 no CPT 5.2µM
COc1cccc(NC(=O)c2csc3c2CCCCC3)c1	DT40 TDP1 CPT 21µM, DT40 TDP1 no CPT 16µM (no result: HT1080NT lethal, HT1080 IDH1KD tx, IL1B secr inh, ELG1 repair inh)
CCOC(=O)CN1C(=O)C(Sc2n[nH]c(-c3ccccc3)n2)CCc2ccccc21 (stereo unspecified)	HT1080NT lethal inconclusive, IL1B secr inh inconclusive, DT40 TDP1 CPT 20.6µM, ELG1 repair inh inconclusive, DT40 TDP1 no CPT 20.6µM
C=CCNC1=C(Cl)C(=O)N(Cc2ccccc2)C1=O	IL1B secr inh inconclusive
O=S(=O)(NCCSc1ccccc1)c1ccc(F)cc1	HT1080 IDH1KD tx inconclusive, DT40 TDP1 CPT inconclusive, DT40 TDP1 no CPT 18µM
CC1(C)Cc2c(c(N3CCOCC3)nc3sc4c(NCCN)ncnc4c23)CO1	HT1080NT lethal inconclusive, HT1080 IDH1KD tx inconclusive, DT40 TDP1 CPT inconclusive, DT40 TDP1 no CPT inconclusive (no result: ELG1 repair inh)
O=C1c2ccccc2C(O)N1c1ccccc1 (stereo unspecified)	ELG1 repair inh inconclusive
Cc1ccc(NCc2nnc(SCC(=O)N3CCCc4ccccc43)o2)c(C)c1	HT1080 IDH1KD tx inconclusive, DT40 TDP1 CPT 5.8µM, DT40 TDP1 no CPT 18µM
c1ncc(CC2CCNCC2)[nH]1	none (no result: HT1080NT lethal, HT1080 IDH1KD tx, IL1B secr inh, ELG1 repair inh)
O=C(NNC(=O)C1CC(c2cccs2)=NO1)NC1CCCCC1 (stereo unspecified)	none
O=C(O)Cc1cccc(-c2cc(CCCCCCc3ccc(O[C@H]4O[C@H](CO)[C@@H](O)[C@H](O)[C@@H]4O)c(-c4cccc(CC(=O)O)c4)c3)ccc2O[C@H]2O[C@H](CO)[C@@H](O)[C@H](O)[C@@H]2O)c1	none (no result: HT1080NT lethal, HT1080 IDH1KD tx, IL1B secr inh, ELG1 repair inh)
COC(=O)c1ccc(COc2ccc(/C=N/NC(N)=S)cc2)o1	DT40 TDP1 CPT inconclusive, ELG1 repair inh 15µM, DT40 TDP1 no CPT inconclusive
COc1ccc(CCC(=O)NNC(=O)Cn2nc(C)cc2C)cc1	none
CCOc1ccc(S(=O)(=O)NCCc2csc3nc(-c4ccc(F)cc4)nn23)cc1	DT40 TDP1 CPT 12µM, DT40 TDP1 no CPT 6.5µM (no result: HT1080NT lethal, HT1080 IDH1KD tx, IL1B secr inh, ELG1 repair inh)
COCCSc1nc2c([nH]c3ccccc32)c(=O)n1-c1ccc(OC)c(OC)c1	DT40 TDP1 no CPT inconclusive (no result: HT1080NT lethal, HT1080 IDH1KD tx, IL1B secr inh, ELG1 repair inh)
O=C1NC(=O)C(=Cc2ccccc2[N+](=O)[O-])S1	HT1080NT lethal 21µM, HT1080 IDH1KD tx inconclusive, IL1B secr inh inconclusive, DT40 TDP1 CPT inconclusive, DT40 TDP1 no CPT 21µM (no result: ELG1 repair inh)
Cc1ccc2oc3c(SCc4nc5ccccc5[nH]4)nc(C)nc3c2c1	none (no result: HT1080NT lethal, HT1080 IDH1KD tx, IL1B secr inh, DT40 TDP1 CPT, DT40 TDP1 no CPT)

Source: PubChem (National Center for Advancing Translational Sciences (NCATS))
